# Bioassay records: PubChem, National Center for Advancing Translational Sciences (NCATS)
# NS1 function inh: inhibitors of influenza NS1 protein function. Potency, µM (highest dose often 46.1 µM), inactives show at the highest dose activity, positive = more growth. hit rate 0.4% among 270,000. AID 2326; calls by dose curve; note: actives are rising curves; nearly all actives have a fitted effect of over 50% in size
#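 OD600 was taken as the measure of yeast growth restored by compound in an NS1-expressing S. cerevisiae strain. Cells had been washed out of glucose medium and diluted 1:100 into galactose -URA medium, pH 6.0.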
# Pf growth 48h: inhibits P. falciparum growth in the first generation, 48 h; AID 504832; P. falciparum luciferase growth in erythrocytes, 48 h; hit rate 5.9% among 310,000; Potency, µM (top dose mostly 28.7 µM), for inactives: at the top dose activity change, negative = inhibition, most hits filed as inhibitors; note: % is set by controls: 0 for no effect and ±100 for the full control effect
#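 A one-generation exposure of luciferase-tagged malaria parasites in RPMI 1640/Albumax erythrocyte culture, 37 C and 5% CO2. Inhibition is inferred from decreased luminescence after adding detection reagent.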
# Vaccinia mCherry: vaccinia inhibition (mCherry reporter). Vaccinia virus mCherry reporter infection, fluorescence. Potency, µM (series often up to 36.5 µM), inactives show at the highest dose activity change, negative = inhibition, hits mostly inhibitors. hit rate 0.63% among 310,000; calls by dose curve; tested in A549 cells; note: % is set by controls: 0 for no effect and ±100 for the full control effect; nearly all actives have a fitted effect of over 35% in size
# Pf growth 96h: P. falciparum growth inhibition at 96 hours; AID 504834; Potency, µM (series often up to 28.7 µM), for the others: at the highest dose activity change, negative = inhibition, actives largely listed as inhibitors; hit rate 6.9% among 320,000; P. falciparum luciferase reporter growth, 96 h; note: % is set by controls: 0 for no effect and ±100 for the full control effect
#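 P. falciparum expressing integrated firefly luciferase grown in erythrocytes (2% hematocrit, 0.05% parasitemia final) with compounds for 96 hours at 37 C, 5% CO2. Growth inhibition read as loss of luminescence after adding luciferase detection reagent.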
# HCV inhibitor: blocks hepatitis C virus; Huh7.5.1 HCVcc-Cre infection, luciferase reporter, 44 h; AID 651820; hit rate 3.4% among 340,000; Potency, µM (series often up to 41.8 µM), for the others: at the top dose activity change, negative = inhibition, most hits filed as inhibitors; note: % is set by controls: 0 for no effect and ±100 for the full control effect
#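 Cells (1,000/well) were plated 4 h before compound, then infected with HCVcc-Cre virus (~0.5 moi). After 44 h further culture, infection was read as luciferase luminescence following a 15 min substrate incubation at room temperature.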
# VACV Venus inh: vaccinia inhibition (Venus reporter) | hit rate 0.46% among 330,000 | Vaccinia virus Venus reporter expression, fluorescence | Potency, µM (top dose mostly 36.5 µM), for inactives: top-dose activity change, negative = inhibition, actives largely listed as inhibitors | AID 720580; calls by dose curve; tested in A549 cells; note: % is set by controls: 0 for no effect and ±100 for the full control effect; nearly all actives have a fitted effect of over 30% in size
# * marks the source's active call; other numbers are inactive results; i = inactive; ? = inconclusive; / = not tested or not shown; [ ] = another dose, or the depositor's remark. An excerpt weighted towards active compounds, which were near 11% of everything screened. Unless noted, calls come from the whole dose curve; as a rule, active = well fitted inhibition curve with a large enough effect; inconclusive = small, poorly fitted or top-dose-only effect, or another doubt; inactive = no such curve, though single readings can be large or run the other way. Potency is the fitted concentration of half-maximal effect.
SMILES,NS1 function inh,Pf growth 48h,Vaccinia mCherry,Pf growth 96h,HCV inhibitor,VACV Venus inh
COc1cccc2c(=O)c3cccc(N)c3[nH]c12,20.2%,?,-7.9%,?,-22.5%,-5.8%
Cc1nc(SCc2nc3ccccc3[nH]2)c2oc3ccccc3c2n1,-171.7%,?,/,?,25.1µM*,-19.3%
CSc1ccccc1NC(=O)CN(C)CC(=O)Nc1ccc(S(=O)(=O)N2CCCC2)cc1,/,/,i,/,10.5%,-15.1%
COc1cc(C2C(C(=O)c3ccc(C)o3)=C(O)C(=O)N2c2cc(C)on2)cc(Br)c1O (configuration not stated),0.3%,-28.1%,-1.0%[1.46 µM],25.1%,6.5%,-9.4%
N#Cc1c(Nc2ccccc2)c(C=NCCN2CCOCC2)c[nH]c1=O,0.7%,4.1%,/,9.28µM*,-3.0%,2.0%
Cn1c(CC(=O)c2ccc(Br)cc2)[n+](C)c2ccccc21,/,13.1µM*,-9.3%,0.738µM*,-6.5%,-7.5%
Cc1ccc(OCc2nnc(-c3ccccc3)o2)cc1,/,/,-7.1%,/,/,-4.3%
CCOC(=O)CSc1nc2ccc(Nc3nc(N4CCOCC4)nc(N4CCOCC4)n3)cc2s1,5.0%,-23.7%,/,-29.6%,6.6%,/
CCCn1c2ccccc2c2nnc(SCC(=O)Nc3cc(C)on3)nc21,8.2%,/,/,?,-22.9%,10µM*
Nn1c(CN2CCCCC2)nc2ccccc2c1=O,-0.9%,32.4%,i,2.33µM*,-5.9%,-3.7%
C/C(CC(=O)Nc1ccc(Br)cc1)=N\NC(=O)c1cccc(O)c1,24.6%,?,/,?,3.0%,/
COc1cccc(/C=N/NC(=O)C(C)n2nc(C)c([N+](=O)[O-])c2C)c1O (configuration not stated),10.0%,?,?,?,?,?
CCOc1cccc(C(=O)Nc2ccc(N3CCN(S(C)(=O)=O)CC3)cc2)c1,-1.5%,/,i,?,-8.5%,-18.8%
COc1ccc2c(c1)CCC/C2=N/OC(=O)c1ccccc1OC,/,0.5%,-2.2%,?,?,-19.3%
O=C(COC(=O)c1ccc2[nH]c3c(c2c1)CCCC3)Nc1ccccc1,10.5%,-2.6%,-11.3%,16.9%,12.6µM*,0.3%
CCCCCc1ccc(-c2ccc(OC)cc2)nc1,-7.8%,-16.1%,-18.5%,10.4µM*,1.8%,-9.8%
CCOC(=O)[C@]12Cc3ccccc3[C@H]1N(Cc1ccccc1)C(=O)c1cc(OC)ccc12,/,/,11.6%,/,/,-5.0%
O=C(O)CSCC(=O)Nc1ccccc1SCCS(=O)(=O)c1ccc(Cl)cc1,2.1%,2.8%,?,-6.5%,14.8%,?
COC(=O)C1=C(C)NC(=O)CC1c1cc2c(cc1Br)OCO2 (configuration not stated),-14.8%,?,/,-18.6%,1.7%,-20.6%
CCOC(=O)[C@H]1[C@H]2COc3cc(OC)ccc3[C@@H]2N2C(=O)CN(Cc3ccccc3)C(=O)[C@@]12C,/,?,-2.7%,?,?,-7.6%
CC(=O)Nc1ccc(NS(=O)(=O)c2ccc3[nH]c4c(c3c2)CCCCC4)cc1,/,/,?,/,/,7.94µM*
COC(=O)c1c(NC(=S)NN2CCN(C)CC2)sc2c1CCC(C)C2 (configuration not stated),-1.4%,?,-20.2%,?,2.82µM*,-15.4%
COCCn1ccc2c(OCC(=O)Nc3cc(OC)ccc3OC)cccc2c1=O,/,11.7µM*,-18.7%,?,?,-28.5%
O=C(Nc1ccc2c(c1)OCO2)c1ccc(Br)c(S(=O)(=O)N2CCCC2)c1,-111.3%,2.62µM*,?,33.9%,?,-23.8%
CCOc1ccc2nc(NC3=NC(c4ccc(OC)cc4)CC(=O)N3)nc(C)c2c1 (configuration not stated),?,?,-21.5%,10.4µM*,8.91µM*,-19.0%
